High-throughput results: PubChem, The Scripps Research Institute Molecular Screening Center
LYPLA1 inh = blocks human lysophospholipase 1, a PME1 counter-screen; O75608; 0.16% of 320,000 active; inhibition, % at 5.9 µM; recombinant LYPLA1, FP-Rh probe fluorescence polarization;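 active means inhibition above the mean of all tested compounds plus 3 SD, set per campaign, cut at about 14% in these data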;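 further: inhibitors block serine hydrolase probe labeling of LYPLA1 so polarization falls; 0% = enzyme with DMSO and 100% = wells lacking LYPLA1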
PAD4 FP inh = inhibitors of human PAD4. inhibition, % at 6.36 µM. Q9UM07. recombinant PAD4, RCA probe fluorescence polarization. 0.41% of 330,000 active;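 active means percent inhibition above a cutoff equal to the mean of all tested compounds plus 3 SD, cut at about 15% in these data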;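 further: 0% = PAD4 with RCA probe and DMSO and 100% = probe without PAD4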
Target sequence (Q9UM07 whole entry, looked up): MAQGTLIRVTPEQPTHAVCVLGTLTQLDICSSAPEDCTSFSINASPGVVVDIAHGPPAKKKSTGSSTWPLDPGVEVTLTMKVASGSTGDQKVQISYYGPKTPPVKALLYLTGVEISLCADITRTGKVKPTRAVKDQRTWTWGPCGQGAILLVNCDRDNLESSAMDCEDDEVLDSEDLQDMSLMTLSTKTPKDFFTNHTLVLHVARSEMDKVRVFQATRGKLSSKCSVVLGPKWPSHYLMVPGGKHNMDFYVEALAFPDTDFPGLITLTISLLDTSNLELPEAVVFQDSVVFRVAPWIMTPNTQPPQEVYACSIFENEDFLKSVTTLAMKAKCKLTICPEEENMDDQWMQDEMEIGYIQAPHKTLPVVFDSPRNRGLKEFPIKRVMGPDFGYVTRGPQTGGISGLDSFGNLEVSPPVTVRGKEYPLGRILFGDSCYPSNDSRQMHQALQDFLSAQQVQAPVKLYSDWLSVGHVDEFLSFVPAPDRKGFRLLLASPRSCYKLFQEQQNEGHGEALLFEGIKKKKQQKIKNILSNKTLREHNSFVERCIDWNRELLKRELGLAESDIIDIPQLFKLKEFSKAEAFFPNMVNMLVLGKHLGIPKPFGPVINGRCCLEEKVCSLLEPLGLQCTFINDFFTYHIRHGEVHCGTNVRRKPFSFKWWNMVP
GSTO1 inh = GSTO1 inhibition, counter-screen for RBBP9 inhibitors | inhibition, % at 5.96 µM | AID 1974 | 1.1% of 300,000 active | recombinant GSTO1, activity-based probe fluorescence polarization;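 active means inhibition above the campaign mean inhibition plus 3 SD, cut at about 35% in these data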;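 further: 0% = GSTO1-1 with DMSO and 100% = wells lacking GSTO1-1 enzyme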
PME-1 primary = blocks human protein phosphatase methylesterase 1. inhibition, % at 5.9 µM. Q9Y570. AID 2130. recombinant PME-1, FP-Rh probe fluorescence polarization. 0.53% of 320,000 active;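 active means inhibition above the campaign mean of all compounds plus 3 SD, cut at about 26% in these data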;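 further: competitive labeling of PME-1 active site by serine hydrolase directed probe; 0% = PME-1 with DMSO and 100% = wells lacking PME-1 enzyme; inhibitors block probe labeling so polarization falls and inhibition rises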
Fam108B inh = counter-screen for RBBP9 inhibitors: inhibitors of mouse Fam108B; AID 1947; inhibition, % at 9.51 µM; 0.33% of 300,000 active; recombinant Fam108B, FP-Rh probe fluorescence polarization;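 active means inhibition above the screen mean inhibition plus 3 SD, computed separately per campaign, cut at about 18% in these data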;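 further: inhibitors lower polarization as less probe binds the enzyme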
LYPLA2 counter = counter-screen for PME1 inhibitors: inhibitors of human LYPLA2. O95372. recombinant LYPLA2, FP-Rh probe fluorescence polarization. AID 2177. 0.38% of 320,000 active. inhibition, % at 5.9 µM;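 active means inhibition above the screen-wide mean plus 3 SD, limit set per campaign, cut at about 26% in these data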;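 further: 0% = LYPLA2 with DMSO and 100% = wells lacking LYPLA2 enzyme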
Fam108b confirm = Fam108b (mouse) hydrolase inhibition, confirmation assay; shares compounds with Fam108B inh; recombinant Fam108b, FP-Rh probe fluorescence polarization; inhibition, % at 9.51 µM; 44% of 930 active; AID 1978;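 active means inhibition above a limit from the primary screen, the mean over all compounds plus 3 SD, cut at about 19% in these data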;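 further: 0% = median of active Fam108b wells and 100% = catalytically dead S170A mutant; inhibitors free the probe so polarization falls as inhibition rises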
Fam108b ABPP HTS = mouse ABHD17B inhibition | shares compounds with Fam108B inh | recombinant Fam108b, gel-based ABPP, fluorophosphonate probe | inhibition, % at 20 µM | 44% of 260 active | AID 588649; in the data active means inhibition above about 40%
* = called active by the depositor; x = no result shown. The list is not random: actives were taken first. Their share in the collection is about 1.8%.

SMILES | LYPLA1 inh | PAD4 FP inh | GSTO1 inh | PME-1 primary | Fam108B inh | LYPLA2 counter | Fam108b confirm | others
O=S(=O)(c1c(F)cccc1F)N1CCN(C(=S)NCc2ccc3c(c2)OCO3)CC1 | 2 | 1 | 18 | 8 | 25* | 3 | 17
O=C(Nc1ccc(Cl)cc1)c1cc2c(cc1O)[nH]c1ccccc12 | -11 | -2 | 21 | -48 | 25* | -3 | -98
COc1cccc(C=NNc2nc(Nc3ccc([N+](=O)[O-])cc3)nc(N3CCCC3)n2)c1O | x | x | x | x | x | x | x | Fam108b ABPP HTS=90*
COc1cc(/C=C/c2ccc3cccc(O)c3n2)c(Br)cc1O | 2 | -4 | 10 | 28* | -2 | 5 | x
Cc1cccc(N2C(=O)C3CCCN3C2=S)c1C (stereo unspecified) | 0 | -3 | x | 3 | x | 2 | x
COc1ccc(OC)c(Nc2nc(-c3sc(NC(=O)c4ccccc4)nc3C)cs2)c1 | -15 | -14 | -5 | 21 | 19* | -8 | 16
Cc1ccc(-n2c(C)cc(/C=C3\SC(=O)NC3=O)c2C)cc1 | 1 | -3 | 3 | 7 | -1 | 1 | x
COc1cc2c(cc1OC)C(c1ccc(Cl)cc1)CC(=O)N2 (stereo unspecified) | 0 | 3 | 6 | -1 | -3 | -1 | x
CC/C(=N/O)c1cnnc(SC)n1 | 2 | -3 | -7 | 0 | 7 | 2 | x
O=C(CSc1nnc(NC2CCCCC2)s1)Nc1ccc2c(c1)C(=O)c1ccccc1C2=O | -6 | 3 | 10 | 9 | 42* | 1 | 3
C/C(=N\Nc1cccc([N+](=O)[O-])c1)c1cc(F)ccc1O | 4 | -3 | -8 | 17 | 4 | 5 | x
Cc1ccc(C(=O)CC(=O)c2ccccc2)cc1 | -2 | -1 | 1 | -5 | -6 | -6 | x
CC(=O)c1ccc(N(CC(=O)NC2CCCC2)C(=O)c2csnn2)cc1 | 1 | -2 | 3 | 0 | 1 | 0 | x
COc1c(Cl)cc(Cl)cc1C(=O)n1nc(C)cc1C | -1 | 1 | 1 | -2 | 1 | 1 | x
Cc1cc(C)cc(OCC(=O)OC(C)C(=O)Nc2c(C)n(C)n(-c3ccccc3)c2=O)c1 (stereo unspecified) | 1 | -2 | -1 | -7 | 6 | 7 | x
COc1ccc(C(=O)OCC(=O)c2ccc(CNC(C)=O)s2)cc1 | 2 | -1 | x | 1 | x | 5 | x
Cc1ccnc(N=Cc2nc(-c3ccccc3Br)oc2O)c1 | 5 | -2 | 3 | -7 | 22* | 10 | 80* | Fam108b ABPP HTS=75*
Cc1ccc(C(=O)NC(=S)Nc2ccc3c(c2)OCCO3)c(C)c1 | 1 | -7 | -5 | 5 | 26* | 6 | -4
Cc1c(Cl)cccc1N/C(=N/S(=O)(=O)c1cccs1)c1ccccc1 | -1 | -2 | 6 | 0 | -4 | 1 | x
COCCCNc1nc2c(-c3ccc(Cl)cc3)nnn2c2ccccc12 | 4 | 4 | 1 | 0 | 1 | 1 | x
Oc1ccc(N=Cc2ccc(O)c(O)c2)cc1 | -3 | 1 | 88* | 47* | 36* | 14 | 1
C/C(=N\NC(=O)c1cc2ccccc2cc1O)c1cccs1 | -4 | -2 | 20 | -6 | 19* | 7 | -6
CC(=O)N(C)c1ccc(N=Cc2cc3c(cc2[N+](=O)[O-])OCO3)cc1 | 1 | -12 | 12 | 0 | 0 | 1 | x
O=C(C1CCCCC1)N1CCC(CO)(Cc2ccccc2Cl)CC1 | 1 | 9 | -1 | 2 | 3 | 4 | x
O=C(NN1C(=O)/C(=C/C=C/c2ccco2)SC1=S)c1ccncc1 | -9 | 2 | -23 | -27 | 41* | -5 | 10
CCCCCC(=O)Nc1nc(C)c(-c2csc(Nc3ccc(Cl)cc3)n2)s1 | -19 | -5 | -4 | 25 | 20* | -5 | 13
COc1ccccc1CC(=O)NNS(=O)(=O)c1ccc([N+](=O)[O-])cc1 | 2 | -6 | 7 | -4 | 21* | -3 | -13
COc1ccc(CN(C)C(=O)CNC(=O)c2cccs2)c(OC)c1 | -6 | -2 | x | 0 | x | -6 | x
Fc1ccc(/C=C\c2nccc3c2[nH]c2ccccc23)cc1 | -10 | -4 | -10 | -33 | 19* | -12 | 1
